In the supplement of paper PMC11732987, “Enantioselective OTUD7B fragment discovery through chemoproteomics screening and high-throughput optimisation” (Communications Chemistry, 2025):

How the values were obtained:
Assay in all cases: log2 ratio of Biotin-Ahx-Ub-VS probe labelling (fragment/DMSO); higher = less target engagement (more negative = stronger competition), active = hit call of the paper (q ≤ 0.05, log2 ratio ≤ -1)
Conditions in all cases: compound concentration: 200 uM; treatment time: 3 h
OTUD6B = target: T1, OTUD6B (UniProt Q8N6M0)
T1 sequence (whole entry): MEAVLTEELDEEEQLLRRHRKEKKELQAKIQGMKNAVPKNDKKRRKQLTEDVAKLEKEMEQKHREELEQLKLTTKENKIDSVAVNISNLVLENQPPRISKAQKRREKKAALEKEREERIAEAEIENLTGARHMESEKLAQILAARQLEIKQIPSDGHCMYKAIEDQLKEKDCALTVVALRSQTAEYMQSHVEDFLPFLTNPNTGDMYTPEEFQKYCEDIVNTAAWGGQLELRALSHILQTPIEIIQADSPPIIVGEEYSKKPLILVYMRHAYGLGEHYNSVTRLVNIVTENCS
How it was run: (§1)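 Global-median-normalised Spectronaut label-free quantities were compared by unpaired t-test, and values are average log2 ratios of fragment over vehicle. Only proteins with ≥2 unique peptides were used. HEK293T lysate (495 µg per sample) was treated in triplicate with fragment at 200 µM or vehicle for 3 h and then with Biotin-Ahx-Ub-VS at 0.5 µM final for 1 h. Labelled DUBs were then NeutrAvidin-enriched, digested with LysC and trypsin, and run by diaPASEF LC-MS/MS.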

OTUD7B = target: T2, OTUD7B (UniProt Q6GQQ9)
T2 sequence (whole entry): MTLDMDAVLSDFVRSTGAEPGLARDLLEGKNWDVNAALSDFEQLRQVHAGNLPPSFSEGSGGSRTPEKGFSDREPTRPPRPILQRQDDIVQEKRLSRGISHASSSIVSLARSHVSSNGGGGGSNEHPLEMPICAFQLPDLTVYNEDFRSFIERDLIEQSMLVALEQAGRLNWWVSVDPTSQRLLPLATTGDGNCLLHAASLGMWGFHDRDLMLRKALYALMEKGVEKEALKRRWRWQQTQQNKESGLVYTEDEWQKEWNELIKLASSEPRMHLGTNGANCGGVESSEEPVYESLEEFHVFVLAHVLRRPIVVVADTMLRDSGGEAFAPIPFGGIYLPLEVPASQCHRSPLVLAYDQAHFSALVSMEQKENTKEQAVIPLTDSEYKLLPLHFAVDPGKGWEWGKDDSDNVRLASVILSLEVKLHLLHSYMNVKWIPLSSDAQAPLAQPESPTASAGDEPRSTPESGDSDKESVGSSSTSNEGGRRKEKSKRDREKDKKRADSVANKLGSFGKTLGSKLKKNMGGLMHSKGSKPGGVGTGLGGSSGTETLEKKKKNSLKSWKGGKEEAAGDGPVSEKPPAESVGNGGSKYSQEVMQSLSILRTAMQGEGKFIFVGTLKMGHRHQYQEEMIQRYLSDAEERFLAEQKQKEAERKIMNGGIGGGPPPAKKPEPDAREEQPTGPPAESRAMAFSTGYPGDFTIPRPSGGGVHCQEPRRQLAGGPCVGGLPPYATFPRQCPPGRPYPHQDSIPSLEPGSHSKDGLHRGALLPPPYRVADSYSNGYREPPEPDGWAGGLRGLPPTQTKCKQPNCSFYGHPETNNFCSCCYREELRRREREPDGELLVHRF
How it was run: as §1

PRPF8 = PRPF8 (UniProt Q6P2Q9)
How it was run: as §1

PSMD7 = target: T3, PSMD7 (UniProt P51665)
T3 sequence (whole entry): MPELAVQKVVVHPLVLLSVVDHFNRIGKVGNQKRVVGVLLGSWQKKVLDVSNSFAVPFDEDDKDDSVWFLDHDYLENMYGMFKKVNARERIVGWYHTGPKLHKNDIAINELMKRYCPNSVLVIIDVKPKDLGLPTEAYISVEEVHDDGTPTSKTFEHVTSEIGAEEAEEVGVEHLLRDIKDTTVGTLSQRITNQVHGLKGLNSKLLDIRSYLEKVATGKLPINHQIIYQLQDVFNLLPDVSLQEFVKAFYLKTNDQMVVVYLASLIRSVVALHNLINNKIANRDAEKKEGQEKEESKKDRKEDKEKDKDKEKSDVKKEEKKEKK
How it was run: as §1

UCHL1 = UCHL1 (UniProt P09936)
Chain of UCHL1 (P09936 whole entry, looked up): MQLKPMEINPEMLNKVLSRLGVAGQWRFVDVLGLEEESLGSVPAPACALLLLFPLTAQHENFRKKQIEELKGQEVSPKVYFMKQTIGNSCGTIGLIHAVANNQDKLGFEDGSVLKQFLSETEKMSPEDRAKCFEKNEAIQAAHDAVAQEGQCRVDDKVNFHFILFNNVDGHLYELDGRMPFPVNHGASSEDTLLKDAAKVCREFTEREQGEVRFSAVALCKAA
How it was run: as §1

UCHL3 = target: T4, UCHL3 (UniProt P15374)
T4 sequence (whole entry): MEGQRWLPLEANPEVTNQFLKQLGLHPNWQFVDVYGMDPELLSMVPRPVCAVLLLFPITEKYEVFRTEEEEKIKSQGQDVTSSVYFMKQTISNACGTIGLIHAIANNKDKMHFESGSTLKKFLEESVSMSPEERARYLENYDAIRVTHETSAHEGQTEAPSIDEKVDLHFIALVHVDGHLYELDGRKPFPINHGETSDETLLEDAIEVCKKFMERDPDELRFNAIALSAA
How it was run: as §1

UCHL5 = target: T5, UCHL5 (UniProt Q9Y5K5)
T5 sequence (whole entry): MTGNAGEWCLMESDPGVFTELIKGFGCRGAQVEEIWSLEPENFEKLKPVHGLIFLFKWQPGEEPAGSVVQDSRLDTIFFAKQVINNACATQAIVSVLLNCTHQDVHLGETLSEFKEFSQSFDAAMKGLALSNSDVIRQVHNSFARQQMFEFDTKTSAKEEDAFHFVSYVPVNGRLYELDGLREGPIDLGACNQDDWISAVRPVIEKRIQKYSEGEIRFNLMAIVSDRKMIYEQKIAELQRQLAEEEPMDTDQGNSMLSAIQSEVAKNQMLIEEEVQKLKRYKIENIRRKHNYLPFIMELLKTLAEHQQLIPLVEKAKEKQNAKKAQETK
How it was run: as §1

USP10 = USP10 (UniProt Q14694)
Chain of USP10 (Q14694 whole entry): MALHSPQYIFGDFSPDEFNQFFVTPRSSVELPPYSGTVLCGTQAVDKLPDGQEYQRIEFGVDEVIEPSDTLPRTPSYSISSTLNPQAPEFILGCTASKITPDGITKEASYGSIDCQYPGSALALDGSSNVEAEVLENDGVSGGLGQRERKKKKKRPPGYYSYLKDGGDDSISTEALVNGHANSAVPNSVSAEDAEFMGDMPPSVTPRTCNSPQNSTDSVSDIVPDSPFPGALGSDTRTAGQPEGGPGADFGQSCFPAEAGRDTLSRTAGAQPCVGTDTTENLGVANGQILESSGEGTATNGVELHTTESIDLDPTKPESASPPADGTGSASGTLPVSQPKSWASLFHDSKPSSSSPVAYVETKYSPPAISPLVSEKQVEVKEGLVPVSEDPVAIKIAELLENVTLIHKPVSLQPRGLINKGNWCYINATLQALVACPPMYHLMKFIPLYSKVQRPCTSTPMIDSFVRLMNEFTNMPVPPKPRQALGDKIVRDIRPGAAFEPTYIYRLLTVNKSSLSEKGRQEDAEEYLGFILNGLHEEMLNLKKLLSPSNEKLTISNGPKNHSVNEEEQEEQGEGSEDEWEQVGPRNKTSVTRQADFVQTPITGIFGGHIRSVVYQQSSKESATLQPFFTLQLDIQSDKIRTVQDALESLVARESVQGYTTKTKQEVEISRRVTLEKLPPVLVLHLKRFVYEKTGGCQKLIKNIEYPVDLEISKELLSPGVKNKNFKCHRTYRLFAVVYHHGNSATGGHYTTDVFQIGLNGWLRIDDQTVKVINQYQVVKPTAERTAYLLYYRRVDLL
How it was run: as §1

USP15 = target: T6, USP15 (UniProt Q9Y4E8)
T6 sequence (whole entry): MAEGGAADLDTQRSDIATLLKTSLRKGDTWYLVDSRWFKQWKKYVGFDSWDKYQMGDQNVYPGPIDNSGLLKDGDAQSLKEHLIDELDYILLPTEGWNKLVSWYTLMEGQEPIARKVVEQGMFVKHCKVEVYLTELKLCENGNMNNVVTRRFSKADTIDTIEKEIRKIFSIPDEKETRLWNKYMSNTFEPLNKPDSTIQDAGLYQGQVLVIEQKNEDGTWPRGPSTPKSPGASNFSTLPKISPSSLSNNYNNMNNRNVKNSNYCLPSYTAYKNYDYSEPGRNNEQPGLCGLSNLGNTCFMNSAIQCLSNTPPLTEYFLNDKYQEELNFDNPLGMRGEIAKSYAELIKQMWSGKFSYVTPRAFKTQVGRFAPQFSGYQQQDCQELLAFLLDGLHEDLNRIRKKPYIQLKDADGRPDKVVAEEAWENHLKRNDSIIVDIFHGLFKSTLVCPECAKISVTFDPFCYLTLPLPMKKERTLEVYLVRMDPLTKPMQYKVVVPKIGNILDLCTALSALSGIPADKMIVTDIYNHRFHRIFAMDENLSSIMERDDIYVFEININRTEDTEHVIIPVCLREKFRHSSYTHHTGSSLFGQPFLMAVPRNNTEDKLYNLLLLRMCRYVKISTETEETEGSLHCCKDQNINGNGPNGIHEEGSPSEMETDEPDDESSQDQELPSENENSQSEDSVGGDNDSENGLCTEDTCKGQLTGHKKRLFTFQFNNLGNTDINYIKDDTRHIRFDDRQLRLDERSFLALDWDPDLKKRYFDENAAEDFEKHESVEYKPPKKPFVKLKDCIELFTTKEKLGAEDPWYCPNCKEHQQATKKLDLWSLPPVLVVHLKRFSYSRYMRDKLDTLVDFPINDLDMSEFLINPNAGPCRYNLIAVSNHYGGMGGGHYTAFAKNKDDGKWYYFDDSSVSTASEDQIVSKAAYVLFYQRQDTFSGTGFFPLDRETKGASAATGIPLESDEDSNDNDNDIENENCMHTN
How it was run: as §1

Measured: log2 ratio of Biotin-Ahx-Ub-VS probe labelling

CNC(=O)C1CCN(C(=O)CCl)CC1
inactive: OTUD6B -0.163 | OTUD7B -0.121 | PRPF8 -0.218 | PSMD7 0.12 | UCHL1 -0.544 | UCHL3 0.53 | UCHL5 -0.0712 | USP10 -0.383 | USP15 -0.0196
